Reference: PubChem BioAssay
Values joined by “and” are separate entries in the source; they are usually repeats but may differ in a detail not shown here. Equal entries are not always repeated. Inconclusive results are not listed. Active and inactive are the calls of the source.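 The calls were made as follows, unless noted: active = normalized viability below 100% at a tested concentration; inactive = the rest.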

Key:
[1] = EMT-state selective cytotoxicity in co-culture – imaging, PC-3E GFP, TEM4-18 mCherry, primary screen (AID 1345086;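 active = compounds killing one labelled cell type while sparing the other, by normalised counts and ratio limits, not self-fluorescent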;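 as to all read-outs here: cells exposed to compound for 72 h before imaging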;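 as to red/green cell ratio (normalised): normalised mesenchymal count divided by normalised epithelial count so high means epithelial killing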); settings: PC-3E GFP / TEM4-18 mCherry co-culture, imaging cell counts, at 1 µM; for red/green cell ratio (normalised): actives lie on both sides, counts scaled to control wells, 1 = unselective
[2] = viability loss in pontine glioma line – cell-based, SU-DIPG-XVII, MIPE5.0, CellTiter-Glo, qHTS, dose response (AID 1347060; cut-off not given, nearly all actives have AC50 up to about 26 µM); settings: CellTiter-Glo ATP luminescence
[3] = viability loss in pontine glioma line – cell-based, SU-DIPG-XIII, MIPE4.0, CellTiter-Glo, qHTS, dose response (AID 1347061; cut-off not given, nearly all actives have AC50 up to about 37 µM;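 also: cells exposed to compound for 48 hours before readout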); settings: CellTiter-Glo ATP luminescence
[4] = viability loss in pontine glioma line – cell-based, SU-DIPG-XIII, MIPE5.0, CellTiter-Glo, qHTS, dose response (AID 1347064; cut-off not given, nearly all actives have AC50 up to about 23 µM); settings: CellTiter-Glo ATP luminescence
[5] = viability loss in pontine glioma line – cell-based, SU-DIPG-XXV, MIPE5.0, CellTiter-Glo, qHTS, dose response (AID 1347065; cut-off not given, nearly all actives have AC50 up to about 26 µM;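 also: cells exposed to compound for 48 hours before ATP readout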); settings: CellTiter-Glo ATP luminescence
[6] = JHH-DIPG-1 glioma cell viability, MIPE5.0 library, CellTiter-Glo luminescence, qHTS (AID 1347067; cut-off not given, nearly all actives have AC50 up to about 26 µM;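 also: cells exposed to compound for 48 hours before readout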); settings: JHH-DIPG-1 glioma viability, CellTiter-Glo ATP luminescence
[7] = growth inhibition of DIPG cells – cell-based, MIPE5.0 library, qHTS (AID 1347068; cut-off not given, nearly all actives have IC50 up to about 30 µM); settings: SU-DIPG-XXV viability
[8] = viability loss with induced miR-34 in A549 – imaging, A549 dox-inducible miR-34, nuclei and caspase counts, primary screen (AID 1347080;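 active = compounds whose cell count with miR-34 switched on is under 0.7 times the count with it off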); settings: A549 miR-34 inducible, Hoechst nuclei count, 48 h
[9] = compounds altering HSF1 focus formation in cells – imaging, Selleck Cancer Library (AID 1347162; in the data active = plate-normalised HSF1 focus index below about 0.46); settings: human cells, HSF1 nuclear foci imaging, at 10 µM; SSMD: measured here: HSF1 foci SSMD mean; cell count: measured here: cell number; plate-normalised HSF1 focus index: stronger effect = lower value
[10] = MELAS cybrid and Rieske KO viability enhancers – cell-based, MELAS cybrids, Rieske KO mouse fibroblasts, CellTiter-Glo, primary screen (AID 1508586;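 active = mean z-score across replicates of 1.96 or higher in either the MELAS or the Rieske mutant cell line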;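 also: z relative to plate mean and SD of compound and empty wells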); settings: low glucose
[11] = drug combination growth inhibition, ovarian cancer – cell-based, oncology-focused library, rucaparib conditional, profiling panel (AID 1508598); settings: patient-derived ovarian cancer cells, CellTiter-Glo viability, 144 h, stronger effect = lower value
[12] = viability loss in pontine glioma line – cell-based, JHH-DIPG-1, MIPE4.0, CellTiter-Glo, qHTS, dose response (AID 1347062; cut-off not given, nearly all actives have AC50 up to about 27 µM); settings: JHH-DIPG-1 viability, CellTiter-Glo ATP luminescence
[13] = viability loss in pontine glioma line – cell-based, SU-DIPG-IV, MIPE4.0, CellTiter-Glo, qHTS, dose response (AID 1347063; cut-off not given, nearly all actives have AC50 up to about 30 µM;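 also: compound exposure lasted 48 hours before the viability readout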); settings: CellTiter-Glo ATP luminescence
[14] = growth inhibition of DIPG cells – cell-based, MIPE4.0 library, CellTiter-Glo luminescence, qHTS (AID 1347066; cut-off not given, nearly all actives have AC50 up to about 30 µM;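 also: cells exposed to compound for 48 hours before readout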); settings: SU-DIPG-VI viability, CellTiter-Glo ATP luminescence
[15] = measured here: epithelial PC-3E GFP cell survival
[16] = measured here: mesenchymal TEM4-18 mCherry cell survival
[17] = stronger effect = lower value, cell number ratio, induced over uninduced
[18] = measured here: relative caspase fold change +Dox/-Dox
[19] = measured here: total cells with miR-34 induction, stronger effect = lower value
[20] = measured here: total cells without miR-34 induction
[21] = MELAS cybrid survival, CellTiter-Glo 48 h, stronger effect = higher value
[22] = Rieske KO mouse fibroblast survival, CellTiter-Glo 72 h
[23] = at 0.000305 µM, OCI-C5x cells, with rucaparib 10 µM, 100% = cells with rucaparib alone
[24] = at 0.000305 µM, OCI-C5x cells, without rucaparib
[25] = at 0.000305 µM, OCI-P5x cells, with rucaparib 20 µM, 100% = cells with rucaparib alone
[26] = at 0.000305 µM, OCI-P5x cells, without rucaparib
[27] = at 0.00122 µM, OCI-C5x cells, with rucaparib 10 µM, 100% = cells with rucaparib alone
[28] = at 0.00122 µM, OCI-C5x cells, without rucaparib
[29] = at 0.00122 µM, OCI-P5x cells, with rucaparib 20 µM, 100% = cells with rucaparib alone
[30] = at 0.00122 µM, OCI-P5x cells, without rucaparib
[31] = at 0.00488 µM, OCI-C5x cells, with rucaparib 10 µM, 100% = cells with rucaparib alone
[32] = at 0.00488 µM, OCI-C5x cells, without rucaparib
[33] = at 0.00488 µM, OCI-P5x cells, with rucaparib 20 µM, 100% = cells with rucaparib alone
[34] = at 0.00488 µM, OCI-P5x cells, without rucaparib
[35] = at 0.0195 µM, OCI-C5x cells, with rucaparib 10 µM, 100% = cells with rucaparib alone
[36] = at 0.0195 µM, OCI-C5x cells, without rucaparib
[37] = at 0.0195 µM, OCI-P5x cells, with rucaparib 20 µM, 100% = cells with rucaparib alone
[38] = at 0.0195 µM, OCI-P5x cells, without rucaparib
[39] = at 0.0781 µM, OCI-C5x cells, with rucaparib 10 µM, 100% = cells with rucaparib alone
[40] = at 0.0781 µM, OCI-C5x cells, without rucaparib
[41] = at 0.0781 µM, OCI-P5x cells, with rucaparib 20 µM, 100% = cells with rucaparib alone
[42] = at 0.0781 µM, OCI-P5x cells, without rucaparib
[43] = at 0.313 µM, OCI-C5x cells, with rucaparib 10 µM, 100% = cells with rucaparib alone
[44] = at 0.313 µM, OCI-C5x cells, without rucaparib
[45] = at 0.313 µM, OCI-P5x cells, with rucaparib 20 µM, 100% = cells with rucaparib alone
[46] = at 0.313 µM, OCI-P5x cells, without rucaparib
[47] = at 1.25 µM, OCI-C5x cells, with rucaparib 10 µM, 100% = cells with rucaparib alone
[48] = at 1.25 µM, OCI-C5x cells, without rucaparib
[49] = at 1.25 µM, OCI-P5x cells, with rucaparib 20 µM, 100% = cells with rucaparib alone
[50] = at 1.25 µM, OCI-P5x cells, without rucaparib
[51] = at 5 µM, OCI-C5x cells, with rucaparib 10 µM, 100% = cells with rucaparib alone
[52] = at 5 µM, OCI-C5x cells, without rucaparib
[53] = at 5 µM, OCI-P5x cells, with rucaparib 20 µM, 100% = cells with rucaparib alone
[54] = at 5 µM, OCI-P5x cells, without rucaparib

COc1cc2c(N3CCN(C(=O)Nc4ccc(OC(C)C)cc4)CC3)ncnc2cc1OCCCN1CCCCC1
7020: cell count [9]
1.09 and 0.885: fold change [8, 18]
1.23: normalised cell number [1, 16]
1.09: normalised cell number [1, 15]
0.871: SSMD [9]
active: viability [11, 25] 86.7% | viability [11, 26] 88.3% | viability [11, 29] 97% | viability [11, 30] 88.4% | viability [11, 32] 97.5% | viability [11, 34] 96.8% | viability [11, 36] 98.4% | viability [11, 38] 92.4% | viability [11, 42] 94.2% | viability [11, 46] 90.4% | viability [11, 50] 90% | viability [11, 54] 86.2%
inactive: red/green cell ratio (normalised) [1] 1.13 | outcome [2] | outcome [3] | outcome [4] | outcome [5] | outcome [6] | outcome [7] | fold change [8, 17] 0.882 and 0.979 | plate-normalised HSF1 focus index [9] 1.05 | z-score [10, 21] -0.531 | viability [11, 23] 113% | viability [11, 24] 103% | viability [11, 27] 104% | viability [11, 28] 105% | viability [11, 31] 112% | viability [11, 33] 114% | viability [11, 35] 109% | viability [11, 37] 130% | viability [11, 39] 113% | viability [11, 40] 105% | viability [11, 41] 115% | viability [11, 43] 119% | viability [11, 44] 113% | viability [11, 45] 146% | viability [11, 47] 123% | viability [11, 48] 117% | viability [11, 49] 105% | viability [11, 51] 158% | viability [11, 52] 138% | viability [11, 53] 115%
7400 and 5330: cell count [8, 19]
0.343: z-score [10, 22]
8380 and 5450: cell count [8, 20]

O=C(O)CSCC(=O)NC1CCSC1=O (centres undefined)
0.356: z-score [10, 22]
inactive: red/green cell ratio (normalised) [1] 1.25 | outcome [2] | outcome [3] | outcome [12] | outcome [13] | outcome [5] | outcome [14] | outcome [6] | outcome [7] | fold change [8, 17] 0.961 and 0.85 | z-score [10, 21] -0.199
8600 and 9570: cell count [8, 20]
1.17: normalised cell number [1, 16]
0.755 and 1.41: fold change [8, 18]
0.94: normalised cell number [1, 15]
8260 and 8130: cell count [8, 19]

CCC(C)n1ncn(-c2ccc(N3CCN(c4ccc(OC[C@H]5CO[C@](Cn6cncn6)(c6ccc(Cl)cc6Cl)O5)cc4)CC3)cc2)c1=O (some centres undefined)
2.18: SSMD [9]
inactive: red/green cell ratio (normalised) [1] 0.8 | outcome [2] | outcome [3] | outcome [12] | outcome [14] | outcome [6] | outcome [7] | plate-normalised HSF1 focus index [9] 1.11 | viability [11, 23] 118% | viability [11, 24] 110% | viability [11, 27] 118% | viability [11, 28] 100% | viability [11, 31] 122% | viability [11, 32] 105% | viability [11, 35] 127% | viability [11, 36] 116% | viability [11, 39] 126% | viability [11, 40] 119% | viability [11, 43] 131% | viability [11, 44] 118% | viability [11, 47] 131% | viability [11, 48] 126% | viability [11, 51] 135% | viability [11, 52] 123%
active: viability [11, 25] 90.3% | viability [11, 26] 83% | viability [11, 29] 93.4% | viability [11, 30] 81.8% | viability [11, 33] 95.6% | viability [11, 34] 90.8% | viability [11, 37] 96.2% | viability [11, 38] 89.4% | viability [11, 41] 96.6% | viability [11, 42] 95.1% | viability [11, 45] 98.6% | viability [11, 46] 95.8% | viability [11, 49] 93.3% | viability [11, 50] 94.8% | viability [11, 53] 92.7% | viability [11, 54] 94.9%
1.27: normalised cell number [1, 15]
6750: cell count [9]
1.01: normalised cell number [1, 16]

COc1cc([C@H]2Oc3cc([C@H]4Oc5cc(O)cc(O)c5C(=O)[C@@H]4O)ccc3O[C@@H]2CO)ccc1O
0.88: normalised cell number [1, 16]
0.9: normalised cell number [1, 15]
inactive: red/green cell ratio (normalised) [1] 0.97 | outcome [2] | outcome [3] | outcome [12] | outcome [14] | outcome [7]
